The values that follow come from ChEMBL document CHEMBL4513216, “Probing the Open Global Health Chemical Diversity Library for Multistage-Active Starting Points for Next-Generation Antimalarials” (ACS Infect Dis, 2020).

Hit rate of the full screen: of about 68,000 compounds, about 2,700 (4%) showed an effect of 50% or more. The sample as a whole holds a higher share of strong results than the screen did.

The test system of the experiment is Plasmodium berghei. Put plainly: Screen against P. berghei liver stage (PbLuc), transformed with Luciferase, at 2uM. The note with it: tested at 2 uM. The experiment is classed as functional, HepG2.
For `CN1CCN(C(=O)N2CCCC(c3nccn3CC3CCC3)C2)CC1` (configuration not stated), the INHIBITION is -18.71%.

Take `COc1ccccc1CN1C[C@@H](F)[C@@H](OCc2nc3ncccc3[nH]2)C1`: the INHIBITION is recorded as 55.57%.

On to `COc1ccc(OC)c(CCNc2ncc(S(N)(=O)=O)s2)c1`, for which the INHIBITION is -0.95%.

`Cc1noc(C)c1CNCC1COCc2c(-c3ccoc3)nnn2C1` (configuration not stated): the INHIBITION stood at 22.84%.

`Cn1ncc2c1NC(=O)CC2c1ccc(O)cc1` (configuration not stated): the INHIBITION is 16.01%.

On to `Nc1no[n+]([O-])c1C(=O)NCc1ccccn1`, for which the INHIBITION is -18.45%.

On to `O=C(CCC1CCCC1)N1CCC(c2cc3ncccc3c(O)n2)CC1`, for which the INHIBITION was 22.39%.

Consider `O=C(O)c1nnn(-c2ccccc2F)c1-c1ccncc1`, for which the INHIBITION was determined as 37.61%.

As to `CC(C)Nc1nc2c(c(N(C)C)n1)CCN(Cc1nccn1C)CC2`, the INHIBITION was determined as 28.11%.

With `CCOc1cc(CN(C)Cc2ccccc2)ccc1OC(F)F`, the INHIBITION is recorded as -5.59%.

For `CN(C)C[C@H]1C[C@@H]2CN(C(=O)c3ccno3)C[C@@H]2O1`, the INHIBITION came out at -30.38%.

On to `CN(C)C(=O)c1cn[nH]c1C1CCCN1Cc1nccn1C` (configuration not stated), for which the INHIBITION is on record as 11.2%.

In the case of `CC[C@@H]1N(Cc2ccc(C)s2)CCC[C@]12CCC(=O)N2C`, the INHIBITION is given as 20.42%.

`CN(C)CC1CN(c2ncnc3ccsc23)CCO1` (configuration not stated): the INHIBITION is recorded as 44.6%.

With `CN(Cc1cc(C2CC2)on1)C(=O)CN1C(=O)OC(C)(C)C1=O`, the INHIBITION is 37.41%.

On to `COc1cc(Cl)ccc1CNC(=O)N1CCC(n2cncn2)CC1`, for which the INHIBITION stood at 70.27%.

Regarding `CN(Cc1ccccc1F)C(=O)CS(=O)(=O)Cc1ccc(Cl)c(Cl)c1`, the INHIBITION is reported as -10.5%.

Turning to `CCn1cnnc1C1CCN(C(=O)c2cccc(-n3cccc3)c2)CC1`, the INHIBITION is reported as -6.48%.

Turning to `COc1cccc(-c2noc(C3CCN(Cc4ccc(C)cc4)C3)n2)c1` (configuration not stated), the INHIBITION was found to be 58.96%.

In the case of `c1csc(-c2nc(CN3CCOC(Cn4cncn4)C3)co2)c1` (configuration not stated), the INHIBITION worked out at 71.48%.

For `Cc1noc(-c2ccc(N3CCCC(C(=O)O)C3)nc2)n1` (configuration not stated), the INHIBITION is on record as 25.69%.

`O=C(Cc1ccsc1)N1C[C@@H]2OCCN(c3cnccn3)[C@@H]2C1`: the INHIBITION worked out at 21.42%.

`CN1CCCN(C(=O)NCCNc2ncccn2)CC1`: the INHIBITION came out at -3.93%.

Consider `O=C(c1cc(C2CC2)[nH]n1)N1CCN(Cc2ccccc2)CC1`, for which the INHIBITION is recorded as 5.52%.

As to `O=C(c1cccc(-n2cnnc2)c1)N1C[C@@H](O)[C@H](N2CCOCC2)C1`, the INHIBITION was found to be -8.04%.

`CC(=O)Nc1ccc(CN2CCc3[nH]cnc3C2c2nccn2C)cc1` (configuration not stated): the INHIBITION was determined as -42.54%.

With `COCCCC(=O)Nc1[nH]nc(-c2ccncc2)c1C`, the INHIBITION was 1.03%.

With `CC(C)NC(=O)[C@H]1C[C@@H]2[C@@H](C1)OCCN2Cc1cccs1`, the INHIBITION is 29.43%.

Consider `Cc1nc(C(=O)N2CCN(c3ccc(Cl)c(Cl)c3)CC2)cs1`, for which the INHIBITION is recorded as 23.19%.

As to `Cc1cccc(CN2C(=O)C[C@H]3[C@@H]2CCN3CC2CC2)n1`, the INHIBITION is on record as 3.86%.

For `CCCS(=O)(=O)c1ccc(N2CCN(Cc3ccccc3)CC2)nn1`, the INHIBITION is on record as 27.54%.

For the molecule `CCc1nc(C)c(CN2CCN(c3ncnc4scc(C)c34)CC2)[nH]1`, the INHIBITION is given as -33.43%.

On to `COc1cccc(C(=O)N2CCCC(CNS(C)(=O)=O)C2)c1` (configuration not stated), for which the INHIBITION was found to be 2.74%.

Take `O=C(Nc1ccccc1C(=O)N1CCCC1)NC1CCOCC1`: the INHIBITION is 70.83%.

As for `COCCN1CCC(C(=O)N(C)CCOc2ccc(C)cc2Cl)C1` (configuration not stated), the INHIBITION is -23.16%.

For `Cc1cc(-c2cnc(N3CCOCC3)nc2-c2ccc(C)s2)on1`, the INHIBITION was 8.09%.

Turning to `CCC(C)C(=O)Nc1ccc(CCN2CCOCC2)cc1` (configuration not stated), the INHIBITION was determined as 31.65%.

With `Cc1nn(CC(=O)N(C)Cc2nncn2C(C)C)c(=O)c2ccccc12`, the INHIBITION is -0.47%.

For the molecule `CCN(CC)Cc1ccccc1NCc1c(C)noc1C`, the INHIBITION worked out at 71.91%.

`COc1cc2c(cc1CNCc1ccnc(-n3cccn3)c1)OC(C)C2` (configuration not stated): the INHIBITION is given as 17.61%.

As to `CN1C[C@@H](NC(=O)c2ccccc2)C[C@H]1c1nc(-c2cnccn2)no1`, the INHIBITION is 23.26%.

Regarding `Cn1cnnc1SCC(=O)N1C[C@@H]2CC[C@H]1CN(Cc1cccnc1)C2`, the INHIBITION was 12.74%.

As to `COCCCNC(=O)CN(C)C1CCCN(c2cccnn2)C1` (configuration not stated), the INHIBITION was 64.16%.

Turning to `CN(CC(F)(F)F)C(=O)CN1CCC(c2cc3ccccc3[nH]2)CC1`, the INHIBITION is -17.18%.

Consider `Cc1nnc(NC(=O)NC2CCCc3c2cnn3CCO)s1` (configuration not stated), for which the INHIBITION was 53.57%.

`COCCN1CCc2cc(C(=O)NC(C)C)c(NCC(C)C)nc2CC1`: the INHIBITION was 42.15%.

In the case of `Cc1oc(-c2ccsc2)nc1CN1CC[C@@H]2CCCC[C@H]2C1`, the INHIBITION came out at 54.49%.

As for `COCC(=O)N1CCCCC1c1ccnc(Nc2ncc(C)s2)n1` (configuration not stated), the INHIBITION was determined as 60.74%.

As to `CCOc1nnc(CN2CCC(c3cc4ccccc4[nH]3)CC2)s1`, the INHIBITION came out at 38.33%.

Turning to `Cc1cccc(N2CCC3(CCCN(C(=O)c4cccnc4)C3)C2)n1` (configuration not stated), the INHIBITION is -37.2%.

In the case of `CN(CCCc1ccccc1)C(=O)c1cn2c(n1)CNCC2`, the INHIBITION worked out at -12.28%.

`COc1cc(COCC2CCN(Cc3cccnc3)CC2)cc(OC)c1`: the INHIBITION is 20.76%.

Take `Cc1cc(N2CCN(c3ccc(=O)[nH]n3)CC2)nc(-c2ccncc2)n1`: the INHIBITION is reported as -2.96%.

In the case of `CC(=O)N1CCCN(C(=O)c2ccc(=O)n(C)c2)c2ccccc21`, the INHIBITION worked out at 28.18%.

Turning to `CCCS(=O)(=O)NC(=O)c1ccc(-n2nc(C)cc2C)cc1`, the INHIBITION turned out to be 59.04%.

`Cc1ccc(-c2ncc(C(=O)N3CCC[C@H](N)C3)c(O)n2)cc1`: the INHIBITION was 63.1%.

For the molecule `CCC1CN(Cc2cccc(C(=O)N(C)C)c2)CCN1CCOC` (configuration not stated), the INHIBITION came to 2.77%.

On to `COc1ccc(CCC(=O)NC2CCC(O)CC2)cc1OC` (configuration not stated), for which the INHIBITION was -59.24%.

For `Cc1ccc(CN2CCC3(CCCN3S(C)(=O)=O)CC2)s1`, the INHIBITION turned out to be -26.46%.

Regarding `CC(=O)Nc1cnc(Oc2ccccc2F)nc1`, the INHIBITION is recorded as 8.41%.

Turning to `O=C(NCc1nn(-c2ccccc2)c2c1CCC2)NC1CCC(O)CC1` (configuration not stated), the INHIBITION was found to be -43.23%.

On to `CN(Cc1ccc2c(c1)OCO2)C(=O)NCCc1cnn(C)c1`, for which the INHIBITION was -0.12%.

As for `O=C(c1ccnnc1)N1CCC2(CCN(c3ccsc3)C2=O)C1` (configuration not stated), the INHIBITION worked out at -12.06%.

As for `COc1ccc(N2CCN(C(=O)NC(C)c3nncn3C)CC2)cc1` (configuration not stated), the INHIBITION was -11.34%.

On to `CCN(CC1CCCO1)C(=O)Nc1ccc(F)cc1OC` (configuration not stated), for which the INHIBITION is given as 22.1%.

As to `O=C1CC(NS(=O)(=O)c2ccc(F)c(Cl)c2)CN1` (configuration not stated), the INHIBITION is recorded as -15.08%.

For the molecule `COc1ccc(-c2csc(-c3cccc(C(=O)O)c3)n2)cc1OC`, the INHIBITION is listed as -60.47%.
